Here are results for six compounds from PubChem BioAssay (NCATS).

Where “and” joins values, the source holds several entries; their conditions need not be identical. Equal values may be shown once. Inconclusive results are not listed. Some structures have more than one record in an assay (separate samples or runs), and their calls can disagree. Calls of active or inactive are those of the source. The call rests on the fitted dose curve; in most records, active means well fitted curve in the direction sought with a large enough effect; inconclusive means small, poorly fitted or top-dose-only effect, or another doubt; inactive means no such curve, though single readings can be large; an effect the other way counts as inactive or inconclusive.

A short description of assay [1]: S16 Schwann cell viability assay (CellTiter-Glo assay) (AID 624031).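 Further: cellular ATP luminescence as a viability measure; nearly all actives have a fitted effect of over 70% in size.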 Summed up: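 Native S16 rat Schwann cells, 500-750 cells/well in DMEM with 10% FBS, dosed with compound after overnight culture and incubated 24h at 37 degree Celsius/5% CO2. Viability by CellTiter-Glo luminescence; % activity normalized to no-cell wells and DMSO-treated cells.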
(In general: Cellular ATP, detected with luciferase, serves as a proxy for viable cell number.)

The test system of the next assay is ATS189. The assay is described as follows: qHTS profiling for inhibitors of Plasmodium falciparum proliferation (AID 504749). Further: nearly all actives have a fitted effect of over 60% in size. Further: potency means the concentration at half of the fitted maximal effect. Conditions: P. falciparum in erythrocytes, SYBR Green DNA, 72 h; series mostly up to 28.7 µM. The method in brief: (§1)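 Three-day growth assay of blood-stage parasites in erythrocytes (0.3% parasitemia, 2.5% hematocrit) at 37 C, 5% CO2, quantified by SYBR Green DNA staining after overnight detergent lysis.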
Background: qHTS replaces the single test concentration by a dilution series.

A further assay relates to CP194. The description is as above. Conditions: P. falciparum in erythrocytes, SYBR Green DNA, 72 h; series mostly up to 28.7 µM. Summed up: as §1
The test system of the next assay is CP201. The assay is described as above. Conditions: P. falciparum in erythrocytes, SYBR Green DNA, 72 h; series mostly up to 28.7 µM. The method in brief:
as §1

The next assay has as its system CP203. The description is as above. The conditions noted are these: P. falciparum in erythrocytes, SYBR Green DNA, 72 h; series mostly up to 28.7 µM. The method in brief:
as §1

A further assay has as its system CP215. The description is as above. The conditions noted are these: P. falciparum in erythrocytes, SYBR Green DNA, 72 h; series mostly up to 28.7 µM. Summed up: as §1
The next assay has as its system CP252. The description is as above. Conditions: P. falciparum in erythrocytes, SYBR Green DNA, 72 h; series mostly up to 28.7 µM. Summed up:
as §1

The test system of the next assay is CP256. The assay is described as above. The conditions noted are these: P. falciparum in erythrocytes, SYBR Green DNA, 72 h; series mostly up to 28.7 µM. Summed up:
as §1

The next assay concerns CP265. The description is as above. Conditions: P. falciparum in erythrocytes, SYBR Green DNA, 72 h; series mostly up to 28.7 µM. Summed up:
as §1

The next assay has as its system CP266. Described as above. Conditions: P. falciparum in erythrocytes, SYBR Green DNA, 72 h; series mostly up to 28.7 µM. The method in brief: as §1
The next assay concerns CP268. The description is as above. The conditions noted are these: P. falciparum in erythrocytes, SYBR Green DNA, 72 h; series mostly up to 28.7 µM. The method in brief: as §1
A further assay concerns CP291. Described as above. The conditions noted are these: P. falciparum in erythrocytes, SYBR Green DNA, 72 h; series mostly up to 28.7 µM. Summed up: as §1
For the next assay, the system named is CP297. The assay is described as above. Conditions: P. falciparum in erythrocytes, SYBR Green DNA, 72 h; series mostly up to 28.7 µM. The method in brief:
as §1

In another assay the test system is CP329. The description is as above. Conditions: P. falciparum in erythrocytes, SYBR Green DNA, 72 h; series mostly up to 28.7 µM. Summed up:
as §1

For a further assay, the system named is TAB109. Described as above. Conditions: P. falciparum in erythrocytes, SYBR Green DNA, 72 h; series mostly up to 28.7 µM. The method in brief: as §1
A further assay has as its system AA1029. The assay is described as above. The conditions noted are these: P. falciparum in erythrocytes, SYBR Green DNA, 72 h; series mostly up to 28.7 µM. The method in brief:
as §1

In the next assay the test system is AS120. Described as above. The conditions noted are these: P. falciparum in erythrocytes, SYBR Green DNA, 72 h; series mostly up to 28.7 µM. The method in brief: as §1
For a further assay, the system named is CP237. Described as above. Conditions: P. falciparum in erythrocytes, SYBR Green DNA, 72 h; series mostly up to 28.7 µM. The method in brief: as §1
In another assay the test system is ECU. The assay is described as above. Conditions: P. falciparum in erythrocytes, SYBR Green DNA, 72 h; series mostly up to 28.7 µM. Summed up: as §1
Another assay has as its system PC15. Described as above. Conditions: P. falciparum in erythrocytes, SYBR Green DNA, 72 h; series mostly up to 28.7 µM. Summed up:
as §1

Turning to `COc1ccc(S(=O)(=O)N2c3ccc(Cl)cc3[C@](O)(c3ccccc3Cl)[C@@H]2C(=O)N2CCC[C@H]2C(N)=O)cc1OC`, the Potency entry (in assay [1]; in the assay with ATS189; in the assay on CP194; in the assay with CP201; in the assay on CP203; with CP215) was “inactive” each time. The Potency result with CP252, with CP256, with CP265, in the assay on CP266, in the assay on CP268 and with CP291 was “inactive” each time. The Potency result with CP297, with CP329 and in the assay with TAB109 was “inactive” in each case.

Turning to `C/C(=C(/CCO)SS/C(CCO)=C(\C)N(C=O)Cc1cnc(C)nc1N)N(C=O)Cc1cnc(C)nc1N`, the Potency result (in [1]; in the assay on AA1029; in the assay on AS120; in the assay on ATS189; in the assay with CP194; with CP201) was “inactive” each time. The Potency entry in the assay on CP203, with CP215, in the assay with CP237, in the assay on CP252, in the assay on CP256 and in the assay with CP265 was “inactive” each time. The Potency entry in the assay on CP266, in the assay on CP268, with CP291, in the assay on CP297, in the assay with CP329 and in the assay with ECU was “inactive” each time. The Potency result in the assay with PC15 was “inactive”.

As for `CCC(=O)O[C@]1(C(=O)CCl)[C@@H](C)CC2C3C[C@H](F)C4=CC(=O)C=CC4(C)[C@@]3(F)C(O)CC21C` (some centres undefined), the Potency in the assay on AA1029 was 8.91 µM (active); with AS120 it was 7.94 µM (active); in the assay with ATS189, 10 µM (active); in the assay with CP194 it was 15.1 µM (active); in the assay on CP215 it was 10.7 µM (active); with CP237, 3.55 µM (active). The Potency was 8.91 µM (active) in the assay on CP252; 11.2 µM (active) in the assay with CP256; 8.91 µM (active) in the assay with CP265; 12 µM (active) with CP268; 13.5 µM (active) in the assay with CP291; 10.7 µM (active) in the assay on CP297. For the same compound, the Potency was 15.1 µM (active) in the assay on CP329, 3.55 µM (active) in the assay on ECU, 8.91 µM (active) with PC15 and 5.01 µM (active) with TAB109.

For `CNC1=CN(O)C(c2ccccc2)=c2cc(Cl)ccc2=N1`, the Potency entry (in assay [1]; with CP237; in the assay with CP256; in the assay on PC15) was “inactive” throughout. Besides, the Potency is 11.2 µM (active) and inactive in the assay with AS120; 4.47 µM (active) in the assay with ATS189; 4.26 µM (active) in the assay with CP194; 4.26 µM (active) and inactive in the assay with CP201; 4.26 µM (active) in the assay with CP203; 4.26 µM (active) and 10.7 µM (active) in the assay with CP215. The Potency is 8.91 µM (active) in the assay on CP252; 6.31 µM (active) in the assay on CP265; 4.78 µM (active) with CP266; 4.26 µM (active) in the assay with CP268; 3.38 µM (active) in the assay on CP291; 4.26 µM (active) with CP297. Also, the Potency with CP329 was 3.79 µM (active) and inactive; in the assay on TAB109 it was 3.55 µM (active).

For the compound `C[N+]12CCCC[C@@H]1CCC(=C(c1cccs1)c1cccs1)C2` (some centres undefined), the Potency entry in assay [1] is “inactive”. Moreover, the Potency in the assay on AA1029 was 8.91 µM (active); with AS120, 10 µM (active); with CP203 it was 16.9 µM (active); in the assay on CP215, 15.1 µM (active); with CP268, 15.1 µM (active); with CP291, 15.1 µM (active). In addition, the Potency was 1 µM (active) in the assay on ECU and 2.51 µM (active) in the assay on TAB109.

For `C=C1NC(=O)c2cc(CN(C)c3ccc(C(=O)N[C@@H](CCC(=O)O)C(=O)O)s3)ccc2N1`, the Potency entry (in assay [1]; in the assay with AA1029; in the assay with AS120; with ATS189; in the assay on CP194; in the assay on CP201) was “inactive” throughout. The Potency entry in the assay on CP203, in the assay on CP215, in the assay on CP252, with CP256, in the assay on CP265 and in the assay on CP266 was “inactive” throughout. Besides, the Potency result in the assay on CP268, in the assay with CP329, in the assay on ECU, in the assay on PC15 and in the assay with TAB109 was “inactive” each time.
